Our source for the growth values is PubChem BioAssay (NCI).

This is part of a sample that, as a whole, favours compounds with a hit. Of some 83,000 tested, about 20% had one in any assay.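 Plates (96-well) were seeded with cells, treated with compound at one concentration, and incubated for 48 hours before percent growth was determined.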 A number with no mark means an inactive call. Active and inactive are the calls of the source. How the source made its calls: active means growth percent below 10; inactive means the rest.

Common to all, as to assay: NCI-60 one-dose screen, 48 h (100 = growth as untreated, 0 = no growth, -100 = all killed)
For one test, the system named is SR leukemia. As to conditions: 10 µM unless noted.
A further test deals with RPMI-8226 leukemia. The following applies: 10 µM.
The subject of the next test is OVCAR-8 ovarian. As to conditions: 10 µM unless noted.
A further test concerns OVCAR-5 ovarian. The following applies: 10 µM unless noted.
Another test deals with OVCAR-4 ovarian. The following applies: 10 µM unless noted.
The subject of a further test is SK-OV-3 ovarian. As to conditions: 10 µM.
A further test relates to IGROV1 ovarian. As to conditions: 10 µM unless noted.
In the next test the test system is OVCAR-3 ovarian. The following applies: 10 µM unless noted.
The subject of the next test is HS 578T breast. As to conditions: 10 µM unless noted.
Another test has as its system NCI/ADR-RES ovarian. The following applies: 10 µM unless noted.

As for `COc1ccc(/C=C2\CN(Cc3cn(CCCNc4ccnc5cc(Cl)ccc45)nn3)C/C(=C\c3ccc(OC)cc3)C2=O)cc1`, the growth is -6.55% (active) in the test on SR leukemia; 18% with RPMI-8226 leukemia; 1.09% (active) in the test on OVCAR-8 ovarian; 120% with OVCAR-5 ovarian; 55.1% in the test on OVCAR-4 ovarian; 70.7% in the test with SK-OV-3 ovarian. The growth with IGROV1 ovarian was 65%; in the test on OVCAR-3 ovarian, 68.7%; in the test with HS 578T breast it was 81.5%; in the test on NCI/ADR-RES ovarian, 50.7%.
Regarding `COc1c(O)c2c3c(c1OC)-c1ccccc1CC3N(S(=O)(=O)c1ccc(C)cc1)CC2` (stereo not given), the growth was 9.8% (active) in the test with SR leukemia; 90.9% with RPMI-8226 leukemia; 53.7% in the test with OVCAR-8 ovarian; 79.2% in the test on OVCAR-5 ovarian; 71.3% with OVCAR-4 ovarian; 48.9% in the test on SK-OV-3 ovarian. The growth with IGROV1 ovarian was 65.6%; with OVCAR-3 ovarian it was -10.4% (active); with HS 578T breast, 63%; with NCI/ADR-RES ovarian it was 40%.
`Cc1cc(O)cc2c1[C@H]1CC[C@]3(C)[C@@H](O)CC[C@H]3[C@@H]1C=C2`: the growth in the test on SR leukemia is 40.3%; in the test with RPMI-8226 leukemia, 80.8%; with OVCAR-8 ovarian, 95.3%; with OVCAR-5 ovarian it was 114%; with OVCAR-4 ovarian, 110%; in the test with SK-OV-3 ovarian it was 115%. The growth with IGROV1 ovarian is 74.4%; in the test with OVCAR-3 ovarian it was 108%; in the test on HS 578T breast it was 86.5%; in the test with NCI/ADR-RES ovarian it was 53.2%.
As to `FC(F)(F)c1cc(CNc2nc(Cl)ncc2Br)cc(C(F)(F)F)c1`, the growth in the test with SR leukemia was 38.2%; with RPMI-8226 leukemia, 70.9%; in the test on OVCAR-8 ovarian, 91.5%; in the test with OVCAR-5 ovarian, 96.6%; in the test on OVCAR-4 ovarian, 98.5%; in the test with SK-OV-3 ovarian, 81.1%. The growth in the test with IGROV1 ovarian was 75%; in the test with OVCAR-3 ovarian, 85.6%; in the test with HS 578T breast, 54.5%; in the test with NCI/ADR-RES ovarian it was 92.7%.
As to `CC(C)(C)[Si](C)(C)OC1[C@@H](COC(N)=O)O[C@@H](n2cnc3c(N)ncnc32)[C@H]1O[Si](C)(C)C(C)(C)C` (stereo not given in full), the growth in the test on SR leukemia is -31.8% (active); in the test on RPMI-8226 leukemia, 21.6%; in the test with OVCAR-8 ovarian it was 84.9%; in the test on OVCAR-5 ovarian it was 99.2%; in the test with OVCAR-4 ovarian, 96.2%; in the test with SK-OV-3 ovarian it was 91.7%. The growth in the test on IGROV1 ovarian was 113%; in the test on OVCAR-3 ovarian it was 75.6%; with HS 578T breast, 88.5%; with NCI/ADR-RES ovarian, 87.4%.
As for `O=C1c2ccccc2C(=O)c2c(Nc3ccc(CCO)cc3)ccc(O)c21`, the growth with SR leukemia was -5.4% (active); in the test on RPMI-8226 leukemia it was 46.5%; in the test with OVCAR-8 ovarian, 74.1%; in the test with OVCAR-5 ovarian it was 105%; with OVCAR-4 ovarian it was 72.5%; in the test with SK-OV-3 ovarian, 73.5%. The growth was 45.4% in the test on IGROV1 ovarian, 122% in the test on OVCAR-3 ovarian, -21.7% (active) with HS 578T breast and 82% in the test on NCI/ADR-RES ovarian.
In the case of `O=C(CCc1nnc2sc(-c3ccccc3)nn12)c1nc2ccccc2[nH]1`, the growth in the test on SR leukemia is 69.6%; in the test on RPMI-8226 leukemia, 83%; in the test on OVCAR-8 ovarian it was 97.2%; with OVCAR-5 ovarian it was 116%; with OVCAR-4 ovarian it was 98.7%; in the test with SK-OV-3 ovarian, 107%. Moreover, the growth with IGROV1 ovarian was 96.8%; in the test with OVCAR-3 ovarian, 116%; with HS 578T breast, 102%; with NCI/ADR-RES ovarian it was 92.5%.
With `Cc1ccc(S(=O)(=O)N2C/C(=C\c3cc(F)cc(F)c3)C(=O)/C(=C/c3cc(F)cc(F)c3)C2)cc1`, the growth in the test on SR leukemia was 3.56% (active); in the test on RPMI-8226 leukemia, -15.1% (active); in the test on OVCAR-8 ovarian, -29% (active); with OVCAR-5 ovarian, -30.6% (active); in the test with OVCAR-4 ovarian, -31.4% (active); in the test on SK-OV-3 ovarian, 14.9%. Besides, the growth in the test with IGROV1 ovarian was -58.6% (active); in the test on OVCAR-3 ovarian, -82.9% (active); with HS 578T breast, 11.3%; in the test with NCI/ADR-RES ovarian, 7.23% (active).
Turning to `Cc1ccc(S(=O)(=O)N(c2ccc(Cl)cc2)c2ccc(Br)cc2C(=O)O)cc1`, the growth was 104% with SR leukemia; 108% with RPMI-8226 leukemia; 101% with OVCAR-8 ovarian; 101% in the test on OVCAR-5 ovarian; 116% in the test with OVCAR-4 ovarian; 112% with SK-OV-3 ovarian. Also, the growth is 109% in the test with IGROV1 ovarian, 120% in the test on OVCAR-3 ovarian, 102% in the test on HS 578T breast and 115% in the test with NCI/ADR-RES ovarian.
For `O=c1[nH]c(-c2ccncc2)nc2sc3c(c12)CCCCCC3`, the growth in the test with SR leukemia was 40%; in the test on RPMI-8226 leukemia, 91%; in the test on OVCAR-8 ovarian, 69.2%; in the test with OVCAR-5 ovarian, 80%; in the test with OVCAR-4 ovarian it was 1.18% (active); in the test with SK-OV-3 ovarian, 31.5%. The growth in the test with IGROV1 ovarian is 69.5%; in the test with OVCAR-3 ovarian it was 74.1%; in the test on HS 578T breast it was 85.9%; in the test on NCI/ADR-RES ovarian it was 55%.
In the case of `O=C(NCc1cccnc1)c1ccc([N+](=O)[O-])o1`, the growth in the test with SR leukemia was 23%; in the test with RPMI-8226 leukemia it was 52.8%; in the test with OVCAR-8 ovarian, 4.23% (active); in the test on OVCAR-5 ovarian, -1.25% (active); in the test with OVCAR-4 ovarian, 63.9%; with SK-OV-3 ovarian it was 32.3%. Moreover, the growth was 33.7% with IGROV1 ovarian, -4.71% (active) in the test on OVCAR-3 ovarian, -9.03% (active) with HS 578T breast and -29.1% (active) with NCI/ADR-RES ovarian.
With `O=C1C=CC(=O)N1CCCCCCCCCCN1C(=O)C=CC1=O`, the growth with SR leukemia was 29.1%; in the test on RPMI-8226 leukemia, 52.9%; in the test with OVCAR-8 ovarian, 78.2%; in the test with OVCAR-5 ovarian, 103%; in the test on OVCAR-4 ovarian it was 102%; in the test on SK-OV-3 ovarian it was 126%. Moreover, the growth in the test with IGROV1 ovarian was 69.5%; in the test on OVCAR-3 ovarian, 38.2%; with HS 578T breast, 67.4%; in the test with NCI/ADR-RES ovarian, 73.1%.
Consider `COc1ccc(-c2nc3sccn3c2/C=C/C(=O)c2cc(OC)c(OC)c(OC)c2)cc1OC`, for which the growth in the test with SR leukemia is 14.6%; with RPMI-8226 leukemia it was 10.9%; with OVCAR-8 ovarian it was 25.6%; with OVCAR-5 ovarian, 79.1%; in the test with OVCAR-4 ovarian it was 21.9%; in the test with SK-OV-3 ovarian it was 26.3%. Besides, the growth was 34.1% with IGROV1 ovarian, 2.79% (active) in the test on OVCAR-3 ovarian, 3.84% (active) in the test with HS 578T breast and -9.5% (active) with NCI/ADR-RES ovarian.
Take `Nc1cc2[nH]c(=O)c3ccccc3c2cc1Br`: the growth is 61.9% in the test on SR leukemia; 76.9% in the test on RPMI-8226 leukemia; 77.6% in the test with OVCAR-8 ovarian; 60.6% in the test with OVCAR-5 ovarian; 59.2% with OVCAR-4 ovarian; 87.9% with SK-OV-3 ovarian. Further, the growth in the test on IGROV1 ovarian was 59.6%; in the test on OVCAR-3 ovarian, 72.1%; in the test on HS 578T breast it was 67%; with NCI/ADR-RES ovarian it was 81.7%.
